“And” between values parts separate entries of the source, which are not always exact repeats. Equal values may be shown once. Results filed as inconclusive are left out. Where a structure was tested more than once in an assay, its records may differ in their call. The source made the active and inactive calls. Unless noted, the call rests on the fitted dose curve; in most records, active means well fitted curve in the direction sought with a large enough effect in the repeat runs; inconclusive means weak or mixed curves; inactive means no such curve, though single readings can be large; an effect the other way counts as inactive or inconclusive.
Key:
[1] = qHTS assay for identifying genotoxic compounds that show differential cytotoxicity against isogenic chicken DT40 cell lines with known DNA damage response pathways - wild type cell line (AID 743012); further: nearly all actives have a fitted effect of over 60% in size; further: potency means the concentration at half of the fitted maximal effect
In short: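 Endpoint: CellTiter-Glo luminescence, 30 min RT. Cells: wild type DT40, 300/well. Exposure: compounds in DMSO, 40 h, 37 C/5% CO2, after ~0.5 h pre-incubation.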

[2] = qHTS assay for identifying genotoxic compounds that show differential cytotoxicity against isogenic chicken DT40 cell lines with known DNA damage response pathways - Rev3 mutant cell line (AID 743014); further: nearly all actives have a fitted effect of over 55% in size; further: potency means the concentration at half of the fitted maximal effect
[3] = qHTS assay for identifying genotoxic compounds that show differential cytotoxicity against isogenic chicken DT40 cell lines with known DNA damage response pathways - Rad54/Ku70 mutant cell line (AID 743015); further: nearly all actives have a fitted effect of over 60% in size; further: potency means the concentration at half of the fitted maximal effect
[4] = qHTS assay to identify small molecule antagonists of the androgen receptor (AR) signaling pathway - cell viability counter screen (AID 743033; further: nearly all actives have a fitted effect of over 45% in size)
[5] = qHTS assay to identify small molecule antagonists of the androgen receptor (AR) signaling pathway using the MDA cell line - cell viability counter screen (AID 743041; further: nearly all actives have a fitted effect of over 45% in size)
In short: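 Using the breast carcinoma line MDA-kb2 AR-luc, test chemicals were co-incubated with R1881 for 16 h; CellTiter-Fluor reagent, added at 15.5 h, provided a fluorescence measure of live cells.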

[6] = qHTS assay to identify small molecule antagonists of the thyroid receptor (TR) signaling pathway (AID 743065); further: nearly all actives have a fitted effect of over 55% in size; further: potency means the concentration at half of the fitted maximal effect
In short: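 Antagonism measured as loss of luciferase signal in GH3 cells stably carrying a TRE-luciferase reporter, co-treated with compound and T3 (1 nM final) for 23.5 h at 37 C. Viability was read in the same well by CellTiter-Fluor.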

[7] = tested on: thyroid hormone receptor (rat, GH3 cells); assay: qHTS assay to identify small molecule agonists of the thyroid receptor (TR) signaling pathway (AID 743066; calls by dose curve)
[8] = qHTS assay to identify small molecule antagonists of the estrogen receptor alpha (ER-alpha) signaling pathway - cell viability counter screen (AID 743074; calls by dose curve; further: nearly all actives have a fitted effect of over 45% in size; further: potency means the concentration at half of the fitted maximal effect)
[9] = qHTS assay to identify small molecule antagonists of the estrogen receptor alpha (ER-alpha) signaling pathway using the BG1 cell line - cell viability counter screen (AID 743081);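 further: compound given together with 17beta-estradiol as the ER stimulus; series mostly up to about 70 µM; nearly all actives have a fitted effect of over 45% in size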
[10] = target: Aromatase (Homo sapiens) (UniProt P11511); assay: qHTS assay to identify aromatase inhibitors (AID 743083); further: nearly all actives have a fitted effect of over 55% in size; further: potency means the concentration at half of the fitted maximal effect
Chain of Aromatase (Homo sapiens) (P11511 whole entry, looked up): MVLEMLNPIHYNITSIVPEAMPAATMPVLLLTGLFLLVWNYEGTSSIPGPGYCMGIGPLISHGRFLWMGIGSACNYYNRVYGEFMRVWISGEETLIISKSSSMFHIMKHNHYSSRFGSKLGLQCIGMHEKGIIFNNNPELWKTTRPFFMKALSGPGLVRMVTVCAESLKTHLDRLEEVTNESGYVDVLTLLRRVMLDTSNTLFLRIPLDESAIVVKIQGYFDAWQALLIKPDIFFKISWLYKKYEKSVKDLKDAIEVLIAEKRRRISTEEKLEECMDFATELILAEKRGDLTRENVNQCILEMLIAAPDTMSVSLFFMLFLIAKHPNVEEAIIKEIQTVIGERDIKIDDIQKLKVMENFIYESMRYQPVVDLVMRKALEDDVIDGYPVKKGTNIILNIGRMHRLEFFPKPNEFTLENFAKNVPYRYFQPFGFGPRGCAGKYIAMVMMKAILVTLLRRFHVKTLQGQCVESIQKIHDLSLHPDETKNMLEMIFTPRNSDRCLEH

[11] = qHTS assay to identify small molecule antagonists of the thyroid receptor (TR) signaling pathway - cell viability counter screen (AID 743064); further: nearly all actives have a fitted effect of over 50% in size
In short: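 GH3.TRE-Luc cells, 4 h pre-plating; cpd + T3 1 nM final; 37 °C 23.5 h; CellTiter-Fluor 30 min; fluorescence read.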

[12] = target: Estrogen receptor (Homo sapiens) (UniProt P03372); assay: qHTS assay to identify small molecule antagonists of the estrogen receptor alpha (ER-alpha) signaling pathway (AID 743069; active means well fitted curve in the direction sought with a large enough effect in the signal ratio in the repeat runs, not every such curve was filed as active; the % refers to the signal ratio)
Chain of Estrogen receptor (Homo sapiens) (P03372 whole entry, looked up): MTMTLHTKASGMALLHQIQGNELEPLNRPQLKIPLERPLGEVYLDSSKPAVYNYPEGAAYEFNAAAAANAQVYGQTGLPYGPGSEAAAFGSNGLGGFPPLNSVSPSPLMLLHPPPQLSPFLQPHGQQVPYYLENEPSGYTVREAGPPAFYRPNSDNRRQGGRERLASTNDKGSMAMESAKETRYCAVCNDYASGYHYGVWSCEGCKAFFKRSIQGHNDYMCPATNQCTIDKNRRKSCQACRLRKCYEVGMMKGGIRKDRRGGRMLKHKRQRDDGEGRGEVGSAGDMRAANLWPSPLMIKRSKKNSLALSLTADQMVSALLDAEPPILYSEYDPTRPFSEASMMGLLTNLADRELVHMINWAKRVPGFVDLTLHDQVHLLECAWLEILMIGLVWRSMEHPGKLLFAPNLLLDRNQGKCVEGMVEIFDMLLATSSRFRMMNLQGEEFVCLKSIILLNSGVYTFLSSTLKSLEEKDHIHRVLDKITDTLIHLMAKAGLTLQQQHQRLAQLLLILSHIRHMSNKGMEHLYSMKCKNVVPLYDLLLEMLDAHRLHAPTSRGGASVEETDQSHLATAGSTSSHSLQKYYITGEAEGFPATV
In short: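 Fluorescence intensity from a beta-lactamase FRET substrate served as the read-out. Cells: HEK293 with stably integrated ER-alpha-UAS-bla reporter. Agonist 17beta-estradiol was co-added with compounds; incubation 18 hr at 37C, substrate 2 hr at room temperature.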

[13] = target: Estrogen receptor (Homo sapiens) (UniProt P03372); assay: qHTS assay to identify small molecule agonists of the estrogen receptor alpha (ER-alpha) signaling pathway (AID 743075; calls by dose curve)
[14] = target: Estrogen receptor (Homo sapiens) (UniProt P03372); assay: qHTS assay to identify small molecule agonists of the estrogen receptor alpha (ER-alpha) signaling pathway using the BG1 cell line (AID 743079); further: nearly all actives have a fitted effect of over 20% in size
[15] = qHTS assay to identify small molecule antagonists of the estrogen receptor alpha (ER-alpha) signaling pathway using the BG1 cell line (AID 743080; calls by dose curve;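 further: BG1 cells stimulated with 17beta-estradiol alongside compound; series mostly up to about 70 µM; nearly all actives have a fitted effect of over 25% in size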)
In short: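 Luciferase inhibition measured with ONE-Glo after 30 min at RT in BG1Luc4E2 cells given test compounds and 17beta-estradiol for 21.5 h at 37 C; CellTiter-Fluor viability read in the same wells beforehand.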

Measured: Potency

Oc1cc(Cl)ccc1Oc1ccc(Cl)cc1Cl
inactive and 11.2 µM (active): [8]
inactive and 24.8 µM (active): [10]
active: [1] 7.02 µM | [2] 11.4 µM | [3] 26.6 µM and 10.3 µM | [6] 8.84 µM
inactive: [4] | [5] | [7] | [9]

O=[N+]([O-])c1cccc2ccccc12
inactive: all assays above

CCCCCCOC(=O)c1ccccc1C(=O)OCCCCCC
inactive and 30.6 µM (active): [1]
inactive: all other assays above

c1ccc(N=Nc2ccccc2)cc1
not listed: [11] | [12] | [13] | [14] | [15]
inactive: all other assays above

Cc1cccc(N)c1N
active: [2] 19.3 µM | [3] 21.7 µM
inactive: [4] | [5] | [6] | [7] | [8] | [9] | [10]
inactive and 19.3 µM (active): [1]

CCCCN(CCCC)N=O
not listed: [11]
inactive: all other assays above

CC(C)(C)c1ccccc1O
active: [2] 61.1 µM
not listed: [1] | [12] | [13] | [14] | [15]
inactive: all other assays above

Reference: PubChem BioAssay (Tox21)
